Data published in PubChem BioAssay AID602330 (Sanford-Burnham Center for Chemical Genomics, 2012).
Hit rate of the full screen: of about 1,900 compounds, about 85 (4%) were called active. A selection follows. A number with no mark means an inactive call. Rule as the data show it: active = inhibition above about 40%; inactive = the rest.

Each compound was assayed against 72 kDa type IV collagenase (Homo sapiens) (UniProt P08253) (assay: inhibitors of human MMP-2 protease – biochemical, fluorescence, single concentration, counter-screen for RPN11 inhibitor project, confirmation (AID 602330;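 also: human MMP-2 activated beforehand with APMA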)). Conditions: recombinant MMP-2, FRET peptide cleavage fluorescence; at 20 µM; hits give high values.
Sequence of 72 kDa type IV collagenase (Homo sapiens) (P08253 whole entry, looked up): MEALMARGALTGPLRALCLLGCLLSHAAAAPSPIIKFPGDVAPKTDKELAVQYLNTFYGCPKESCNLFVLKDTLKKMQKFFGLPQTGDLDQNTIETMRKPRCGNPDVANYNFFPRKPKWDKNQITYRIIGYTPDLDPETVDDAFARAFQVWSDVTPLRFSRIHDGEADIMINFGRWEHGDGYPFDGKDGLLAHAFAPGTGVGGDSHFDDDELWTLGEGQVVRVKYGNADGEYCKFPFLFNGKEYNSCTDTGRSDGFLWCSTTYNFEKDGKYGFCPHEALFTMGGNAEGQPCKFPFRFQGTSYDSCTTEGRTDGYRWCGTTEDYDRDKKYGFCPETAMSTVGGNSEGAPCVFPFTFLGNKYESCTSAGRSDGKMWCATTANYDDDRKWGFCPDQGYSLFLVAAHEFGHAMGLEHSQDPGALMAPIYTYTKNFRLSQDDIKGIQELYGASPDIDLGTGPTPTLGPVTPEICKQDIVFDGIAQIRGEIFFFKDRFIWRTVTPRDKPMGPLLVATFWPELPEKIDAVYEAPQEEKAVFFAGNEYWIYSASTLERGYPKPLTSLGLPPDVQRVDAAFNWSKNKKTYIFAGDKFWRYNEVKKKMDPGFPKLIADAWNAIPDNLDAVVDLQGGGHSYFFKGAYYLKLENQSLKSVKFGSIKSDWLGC

Compound	inhibition
CC1CCN(c2ccc3c(c2)S(=O)(=O)c2cc(C(=O)O)ccc2C3=O)CC1	-51.3%
CN(C)CCOC1c2ccccc2-c2ccccc21	-31.6%
O=C(CCS(=O)(=O)c1cccc2nonc12)NCCc1ccccc1Cl	-10.6%
O=C1NC(=O)C2C1C(c1ccc([N+](=O)[O-])cc1)=NN2Cc1ccccc1 (stereo not given)	-11.1%
COc1ccc(Cl)cc1NC(=O)CCS(=O)(=O)c1ccc(Br)cc1	-0.68%
CC(C)(C)NC(=O)CSC(=Nc1ccccc1F)NC#N	-28.4%
Cc1ccc(Nc2ccccc2N)cc1	-13.4%
COc1ccc(-n2c(SCC(=O)Nc3sc4c(c3C#N)CCCC4)nnc2-c2ccc(O)cc2)cc1	-2.87%
CCOc1ccc(-n2c(O)c(/C=N/c3ccnn3Cc3ccncc3)c3ccccc3c2=O)cc1	1.46%
Cc1c(NC(=O)CSc2cccc3cccnc23)c(=O)n(-c2ccccc2)n1C	-0.79%
CCCS(=O)(=O)N1CCCC(C(=O)NCc2ccco2)C1 (stereo not given)	-7.67%
CCN1CCCC1CNC(=O)c1cc2c(=O)n(C)c3ccccc3c2n1C (stereo not given)	5.3%
COc1ccc(CNC(=O)c2nnn(CC(=O)Nc3cc(C)cc(C)c3)c2N)cc1	5.49%
Cc1ccc(N=Cc2c(O)cc(C)oc2=O)c(C)c1	-22.6%
CCN1CCN(c2cc3nc(C)n(Cc4ccccc4)c(=O)c3cc2NC(=O)c2ccccc2F)CC1	-12.5%
CS(=O)(=O)c1ccc2c(c1)SC1=NC(=O)/C(=C/c3ccco3)C(=N)N12	13%
C=CCn1c(SCC(=O)NCc2ccccc2)nnc1-c1cc(Br)ccc1O	-13%
Cc1cc(/C=C2/SC(=O)N(CC(=O)N3CCCC3)C2=O)ccc1N1CCOCC1	-23%
COc1ccc2[nH]c(=O)c(-c3noc(-c4ccc(F)cc4)n3)cc2c1	-20.1%
COC(=O)c1ccc(OCC(=O)NC(C)(C)C)cc1	6.02%
CCN(CC)C(=O)CSc1nc2ccccc2n1CC(=O)N1CCN(c2ccccc2OC)CC1	8.93%
O=C(O)c1ccc(NN=CC2=C(N3CCOCC3)/C(=C/c3ccccc3)CC2)cc1	-0.54%
Nc1nonc1-n1nnc(C(=O)N/N=C/c2cc(Br)ccc2O)c1CSC1=NCCS1	-8.38%
Cc1ccc(NC(=O)c2c(NC(=O)CCC(=O)O)sc3c2CCCCC3)cc1	20.7%
CCc1ccc(NC(=O)CS(=O)CC(=O)NCCCc2ccccc2)cc1 (stereo not given)	-2.62%
Oc1ccc(/C=N/Nc2nc(-c3ccccc3F)nc3ccccc23)c(O)c1	-56.3%
CCC(C)Cn1c(O)cc2nn(-c3nc4ccccc4s3)c(=O)c-2c1C (stereo not given)	-2.01%

Compound	inhibition
COc1cccc(NC(=O)C(C)Oc2ccccc2)c1 (stereo not given)	-39.6%
Cc1ccc(-c2nnc(-c3ccc(NC(=O)c4cccs4)cc3)o2)cc1	-49.7%
Cc1ccc2cc(C#N)c(NCCNC(=S)NCCCN3CCOCC3)nc2c1	-15%
COc1cc(/C=C2/SC(=S)N(Cc3ccccc3)C2=O)cc(OC)c1O	-7.17%
CC(C)CC1C(=O)N(Cc2cn(Cc3ccco3)nn2)CCS(=O)(=O)N1Cc1ccc(-c2ccc(Cl)c(Cl)c2)cc1 (stereo not given)	-38.5%
O=C(CSc1nc2ccccc2c(=O)[nH]1)Nc1nc(-c2ccc(Br)cc2)cs1	51.9% (active)
O=C(OCc1cc2ccccc2[nH]c1=O)c1cccnc1	-65.4%
CCOc1cc(/C=C2\SC(N3CCCCC3)=NC2=O)ccc1O	-18.1%
Cc1nc2ccccc2nc(=O)c1NNc1ccc([N+](=O)[O-])cc1	-26.6%
CC(C)Oc1ccc(/C=C(\NC(=O)/C=C/c2ccco2)C(=O)NCCc2nc3ccccc3[nH]2)cc1	-12%
O=C(Nc1ccc(-c2nnc(-c3ccccc3)o2)cc1)c1ccc(Br)o1	35.4%
C=CC1=C(C(=O)O)N2C(=O)[C@@H](NC(=O)/C(=N/OCC(=O)O)c3csc(N)n3)[C@H]2SC1	35.4%
Oc1c(CN2CCCC2)cc(COCc2ccccc2)c2cccnc12	14.7%
C/C(=N/Nc1nc(-c2ccccc2)c(CC(=O)O)s1)c1ccccc1	4.1%
CCCOc1ccc(Cn2c(O)cc(=O)[nH]c2=O)cc1	-16.6%
Cc1ccc(Nc2nc(Cl)c(C=O)s2)cc1	-10.8%
CCC/C=C(\CCC)C(NC(=O)Cc1ccccc1)c1ccc(C(=O)OC)cc1 (stereo not given)	-6.21%
CCOc1ccc(-n2c(O)c(/C=N/Nc3nnc(C)c(=O)[nH]3)c3ccccc3c2=O)cc1	-6.64%
CSC1=N/C(=C\C=C\c2cccs2)C(=O)S1	10%
COc1cccc(-c2nn(-c3ccccc3)cc2/C=C(\C#N)C(=O)NCCCn2ccnc2)c1	-13.9%
O=C(COc1cccc(F)c1)Oc1ccc(C(=O)c2ccccc2)cc1	8.62%
Cc1c(N=Nc2ccc(N(C)C)cc2)c(=O)n(-c2ccccc2)n1C	-25.6%
Cc1nc2ccccc2n1C(=O)N1CCOCC1	-8.73%
CCCCCCCCCCOC(=O)Cn1c(COc2cccc(OC)c2)[n+](C)c2ccccc21	-10.1%
CCOc1cc(/C=C2\SC(N3CCCC(C)C3)=NC2=O)ccc1O (stereo not given)	-18.9%
CC(=O)Nc1ccccc1Sc1ccc2c3c(cccc13)C(=O)N(c1ccc(C)cc1)C2=O	-23%
N#Cc1c(-c2cccs2)nc(SCC(=O)c2ccc(Br)cc2)[nH]c1=O	47% (active)

Compound	inhibition
CN(C)c1ccc(-n2cccc2/C=C2/SC(=Nc3ccc(F)cc3)NC2=O)cc1	11.2%
COc1ccc(NC(=O)Cn2c(-c3ccc(OC)cc3)cn(-c3ccc(C)cc3)c2=O)cc1	-12.7%
CC(=O)/C(=N\Nc1ccc(Cl)cc1Cl)Sc1cccc2cccnc12	-27.9%
COc1ccc(CC(=O)Nc2ccc(-c3nnc(-c4ccc(C)cc4)o3)cc2)cc1	-21.6%
Cc1sc2nc(COC(=O)C(NC(=O)c3ccc(Cl)cc3Cl)C(C)C)[nH]c(=O)c2c1C (stereo not given)	-38.9%
COc1cccc(/C=C(/CC(=O)Nc2ccc(N3CCOCC3)cc2)c2nc3ccccc3s2)c1	30.2%
Cc1cc(/C=N/Nc2ccc([N+](=O)[O-])cn2)c(C)n1-c1cccc(C(=O)O)c1	-54.4%
C=CCn1c(=S)[nH]c2scc(-c3ccco3)c2c1=O	40.5% (active)
CC(C)Cn1c(CCC(=O)O)ccc1-c1cccs1	-47.9%
N#Cc1ccc(C(=O)Nc2cccc3cccnc23)c(F)c1	-11%
CCOC(=O)N1CCC(NC(=O)C(NS(=O)(=O)c2ccc3c(c2)CCN3C(=O)CC)C(C)C)CC1 (stereo not given)	-20.7%
CCCCCCSc1ccc([C@@H]2[C@H]3C(=O)N(CC)C(=O)[C@H]3[C@]3(C(=O)OC)CCCCN23)cc1	-13.2%
Cc1cccc(OCc2nnc(SCc3nc4cc(C(F)(F)F)ccc4c(=O)[nH]3)o2)c1	18.2%
CCNCc1cc2cc(C)ccc2[nH]c1=O	-21.9%
CCc1ccc(-c2cc(C(=O)NCc3ccco3)c3ccccc3n2)s1	-10.6%
O=C(CSc1cccc2cccnc12)N/N=C/c1cccnc1	-15.4%
CCOc1ccc(NC(=O)c2ccc(NC(=O)COC(=O)c3ccc(NC(=O)CC#N)cc3)cc2)cc1	10.8%
CC(=O)c1sc(N/N=C/c2ccc(C(C)C)cc2)nc1C	20.1%
Cc1cc(OCC(=O)Nc2nccs2)c2c(C)c(C)c(=O)oc2c1	0.79%
COC1=C/C(=C/c2c(N)n3nc(CC(=O)N4CCOCC4)sc3nc2=O)C=CC1=O	12%
C=CC[n+]1c(-c2ccc(C)cc2)csc1NNC(=O)Nc1ccccc1	26%
Cc1ccc(NC(=O)CN2CCc3ccccc3C2)cc1	-29.5%
CN=c1scc(-c2cc(OC)ccc2OC)n1/N=C/c1c(C)[nH]c2ccccc12	22.9%
Cc1nc2ccc(C(=O)N3CCSCC3)cc2s1	-42.3%
NC(N)=N/N=C/c1ccc(OCc2ccc(Cl)cc2Cl)cc1	9.75%
Cc1oc2c(C)c3oc(=O)c(CC(=O)N[C@@H](CC(C)C)C(=O)N[C@@H](Cc4ccccc4)C(=O)O)c(C)c3cc2c1C	-12.8%
